Measured values published in PubChem BioAssay AID651822 (The Scripps Research Institute Molecular Screening Center, 2012).
Out of some 2,300 compounds screened, about 970 (42%) were called active. Rule as the data show it: active = inhibition above about 4.5%; inactive = the rest. So high a share suggests a set chosen from earlier hits. The list is a sample of the results.

system: Methionine sulfoxide reductase A (Bos taurus); experiment: methionine sulfoxide reductase A inhibition – biochemical, absorbance, bovine, HTS, confirmation (AID 651822); conditions: purified bovine MsrA, absorbance read-out; at 15.5 µM; active compounds read high;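 also: coupled to thioredoxin reductase with NADPH and selenocystamine and DMSO as substrate; 0% = vehicle only and 100% = full effect of reference inhibitor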

Compound	inhibition
CCCCC(=O)N/N=C/c1c(O)n(CC)c(=S)n(CC)c1=O	6.08% (active)
CCOc1ccc(-c2cc(C)[n+](CCN(CC)CC)c(-c3ccc(OCC)cc3)c2)cc1	3.69% (inactive)
COc1ccc(C(=O)C2CCCN(Cc3ccc(C)s3)C2)cc1OC (stereo not drawn)	-0.82% (inactive)
